From PubChem BioAssay
The source made the active and inactive calls.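 How the source made its calls, unless noted: active means viability at or below 10% of carrier control in both of two separate runs; inconclusive means viability at or below 10% in only one of the two runs; inactive means the rest.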

Legend:
[1] = SK-BR-3 cell growth inhibitors, pilot screen, 24 h, human (AID 572); conditions: SK-BR-3 viability, CellTiter-Glo luminescence, at 10 µM, stronger effect = lower value;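 further: compound exposure lasted between 18 and 24 h rather than exactly 24 h; 100% = carrier-treated control wells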
[2] = HUVEC growth inhibition – cell-based, human, primary screen (AID 575;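 active means viability at or below 30% in both replicate assays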;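 further: 100% = median of untreated cell wells with 0.1% DMSO on each plate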); conditions: HUVEC proliferation, CellTiter-Glo luminescence, 72 h; at 10 µM; stronger effect = lower value
[3] = growth inhibitors of H69AR lung tumor, primary screen, human, duplicate replicates (AID 580;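 active means viability at or under a set limit in both replicates, limit being median viability minus 3 SD, cut at about 48% in these data, passing the limit was not always enough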;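 further: 100% = mean luminescence of untreated wells and 0% = no signal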); conditions: H69AR lung tumor cells viability, ATP luminescence, 72 h; at 10 µM; stronger effect = lower value
[4] = reversal of MRP1-mediated doxorubicin resistance, pilot screen, H69AR cells, doxorubicin co-treatment (AID 601;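 active means viability loss from added drug above about 55%, and viability with drug at most 40%, in both replicates, limit read from the data, passing the limit was not always enough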); conditions: CellTiter-Glo, 72 h, at 10 µM; for differential viability (reversal): stronger effect = higher value
[5] = 384-well plate pilot, post-Golgi transport modulator project, inhibition of yeast transport mutant growth (AID 636; in the data active means inhibition above about 31%); conditions: absorbance 615 nm, about 18 h, stronger effect = higher value
[6] = growth suppression of yeast trafficking mutant, preliminary HTS, modulators of trafficking downstream of Golgi apparatus project, 1536-format plate, OD 615 nm (AID 637; in the data active means inhibition above about 30%); conditions: yeast transport mutant growth, absorbance 615 nm, 18 h; stronger effect = higher value
[7] = H69AR cells + 2 uM doxorubicin, measured here: viability with 2 uM doxorubicin, stronger effect = lower value
[8] = H69AR cells, compound alone cytotoxicity

Compound | viability [1] | viability [2] | viability [3] | differential viability (reversal) ([4]; H69AR cells + 2 uM doxorubicin) | viability [4, 7] | viability [4, 8] | inhibition [5] | inhibition [6]
O=C(NC1CCCCC1)c1nc2c(nnn2Cc2ccccc2Cl)c(=O)[nH]1 | 77% (inactive) | 104% (inactive) | 110% (inactive) | 12% (inactive) | 98.4% | 110% | -6.58% (inactive) | -7.58% (inactive)
COc1ccc(CCNc2oc(COc3ccc(F)cc3)nc2C#N)cc1 | 164% (inactive) | 76.2% (inactive) | 93.7% (inactive) | 2.54% (inactive) | 91.1% | 93.7% | -4.73% (inactive) | 1.27% (inactive)
CCOC(=O)c1ccc(N(CC(=O)NC2CCCC2)C(=O)CNC(=O)c2ccco2)cc1 | 90% (inactive) | 95.4% (inactive) | 93.9% (inactive) | 1.51% (inactive) | 92.4% | 93.9% | 0.13% (inactive) | -2.46% (inactive)
COc1ccc(/C(O)=C2\C(=O)C(=O)N(c3cc(C)on3)C2c2ccccc2OC)cc1 (stereo not drawn) | 105% (inactive) | 101% (inactive) | 78.5% (inactive) | -6.79% (inactive) | 85.3% | 78.5% | -8.27% (inactive) | -5.09% (inactive)
Cc1cc(C)n(C(=O)C23CC4CC(CC(C4)C2)C3)n1 | 106% (inactive) | 85.9% (inactive) | 99.3% (inactive) | 3.23% (inactive) | 96.1% | 99.3% | -8.36% (inactive) | -5.32% (inactive)
N#CC1=C(N)OC2=C(C(=O)CCC2)C1CCc1ccccc1 (stereo not drawn) | 98% (inactive) | 91.9% (inactive) | 103% (inactive) | 14.2% (inactive) | 89.3% | 103% | -6.08% (inactive) | 1.64% (inactive)
CCOC(=O)c1cc(C(C)(C)C)oc1CN | 118% (inactive) | 96.1% (inactive) | 90.8% (inactive) | -1.73% (inactive) | 92.5% | 90.8% | -7.12% (inactive) | 9.35% (inactive)
CCOC(=O)c1ccccc1NC1CC(=O)N(c2ccccc2C)C1=O (stereo not drawn) | 98% (inactive) | 101% (inactive) | 98.4% (inactive) | 8.82% (inactive) | 89.6% | 98.4% | -2.13% (inactive) | -6.73% (inactive)
Cc1cccc(NC(=O)c2ccc3ccccc3n2)n1 | 91% (inactive) | 86.6% (inactive) | 76.3% (inactive) | -18.1% (inactive) | 94.3% | 76.3% | -0.13% (inactive) | -1.83% (inactive)
CC1(C)CC(=O)C=C(NCc2ccncc2)C1 | 89% (inactive) | 113% (inactive) | 98.6% (inactive) | -26.3% (inactive) | 125% | 98.6% | -2.3% (inactive) | -3.45% (inactive)
Cc1cc(=O)oc2cc(OCC(=O)OCC(=O)N3CCc4ccccc43)ccc12 | 103% (inactive) | 101% (inactive) | 93.2% (inactive) | -2.07% (inactive) | 95.3% | 93.2% | -8.38% (inactive) | -4.55% (inactive)
CCCS(=O)(=O)N1CCCC(C(=O)NC2CCCC(C)C2C)C1 (stereo not drawn) | 101% (inactive) | 113% (inactive) | 94.8% (inactive) | 8.93% (inactive) | 85.8% | 94.8% | -2.73% (inactive) | -3.28% (inactive)
CCCNC(=O)NS(=O)(=O)c1ccc(Cl)cc1 | 124% (inactive) | 85% (inactive) | 97.5% (inactive) | 10.4% (inactive) | 87.1% | 97.5% | -1.17% (inactive) | 0.83% (inactive)
Cc1ccc(CS(=O)(=O)Cc2ccc(C(=O)NCc3ccccn3)o2)cc1 | 95% (inactive) | 99.8% (inactive) | 99.4% (inactive) | 9% (inactive) | 90.4% | 99.4% | -1.87% (inactive) | -0.18% (inactive)
CN(C)CCOC(c1ccccc1)c1ccccc1 | 78% (inactive) | 86.9% (inactive) | 87.6% (inactive) | 5.28% (inactive) | 82.3% | 87.6% | -1.69% (inactive) | 2.5% (inactive)
CCCC1CCC(C(=O)Nn2cnc3ccccc3c2=O)CC1 (stereo not drawn) | 101% (inactive) | 108% (inactive) | 91.7% (inactive) | 9.62% (inactive) | 82% | 91.7% | 1.17% (inactive) | 7.05% (inactive)
Cc1cccc(NC(=O)CC2CCC2)c1 | 87% (inactive) | 102% (inactive) | 99.8% (inactive) | -2.9% (inactive) | 103% | 99.8% | -5.75% (inactive) | 4.55% (inactive)
COC(=O)c1ccccc1NC(=O)C1CC=CCC1C(=O)O (stereo not drawn) | 117% (inactive) | 99.7% (inactive) | 84.8% (inactive) | 1.5% (inactive) | 83.3% | 84.8% | -9.73% (inactive) | -0.81% (inactive)

Compound | viability [1] | viability [2] | viability [3] | differential viability (reversal) ([4]; H69AR cells + 2 uM doxorubicin) | viability [4, 7] | viability [4, 8] | inhibition [5] | inhibition [6]
COCCN(Cc1cc2cc3c(cc2n2nnnc12)OCO3)C(=O)c1ccccc1F | 94% (inactive) | 113% (inactive) | 101% (inactive) | 2.13% (inactive) | 99.3% | 101% | -6.35% (inactive) | -7.27% (inactive)
CCCn1nnc(NCc2ccc(OCc3cccs3)c(OC)c2)n1 | 88% (inactive) | 106% (inactive) | 96.5% (inactive) | 1.02% (inactive) | 95.5% | 96.5% | -6.44% (inactive) | 2.36% (inactive)
O=C(NCCCN1CCCC1=O)C1CCN(S(=O)(=O)N2CCOCC2)CC1 | 90% (inactive) | 118% (inactive) | 100% (inactive) | 5.27% (inactive) | 94.8% | 100% | 5.41% (inactive) | -1.45% (inactive)
COC(=O)c1ccc(CSc2nnnn2Cc2ccccc2)cc1 | 111% (inactive) | 98.6% (inactive) | 86% (inactive) | 0.715% (inactive) | 85.2% | 86% | -4.13% (inactive) | -2.36% (inactive)
CC(C)CN(CC(C)C)c1nc(N)c(C#N)c(CC#N)c1C#N | 106% (inactive) | 114% (inactive) | 86.7% (inactive) | 13.6% (inactive) | 73.1% | 86.7% | -5.6% (inactive) | -1.27% (inactive)
O=C(O)CCNC(=O)c1ccccc1 | 84% (inactive) | 99.1% (inactive) | 98.7% (inactive) | 7.94% (inactive) | 90.7% | 98.7% | 2.47% (inactive) | 1.17% (inactive)
CC1(C)SC2[C@H](NC(=O)C(NC(=O)N3CCNC3=O)c3ccccc3)C(=O)N2C1C(=O)O (stereo partly drawn) | 107% (inactive) | 80.2% (inactive) | 95.3% (inactive) | 1.74% (inactive) | 93.6% | 95.3% | 0.26% (inactive) | 2.67% (inactive)
O=C1c2ccccc2NC2CCCCCN12 (stereo not drawn) | 108% (inactive) | 92.9% (inactive) | 100% (inactive) | 10.3% (inactive) | 89.8% | 100% | -2.34% (inactive) | 1.48% (inactive)
COc1ccc(OC)c(NC(=O)CS(=O)(=O)c2ccccc2)c1 | 124% (inactive) | 94.7% (inactive) | 86.3% (inactive) | -7.39% (inactive) | 93.7% | 86.3% | -6.3% (inactive) | 0.91% (inactive)
O=C(NCc1ccco1)c1cc2sccc2n1Cc1ccccc1 | 131% (inactive) | 97.3% (inactive) | 71.2% (inactive) | -18.5% (inactive) | 89.7% | 71.2% | 3.01% (inactive) | 14.2% (inactive)
Cc1nn(C(=O)c2ccccc2)c2c1C(=O)CC(C)(C)C2 | 76% (inactive) | 95.8% (inactive) | 94.7% (inactive) | 1.29% (inactive) | 93.4% | 94.7% | -7.12% (inactive) | 0.73% (inactive)
COc1ccc2cc(C#N)c(N3CCN(Cc4nnnn4CCC(C)C)CC3)nc2c1 | 89% (inactive) | 64.5% (inactive) | 79.4% (inactive) | 8.18% (inactive) | 71.2% | 79.4% | -2.93% (inactive) | 2.73% (inactive)
Cc1cccc(NC(=O)c2cc(NC(=O)c3ccco3)ccc2Cl)n1 | 101% (inactive) | 77.2% (inactive) | 95.4% (inactive) | 0.16% (inactive) | 95.3% | 95.4% | -1.56% (inactive) | 7.21% (inactive)
Cc1ccc2c(c1)nnn2C1CCN(C(=O)NC23CC4CC(CC(C4)C2)C3)CC1 | 72% (inactive) | 102% (inactive) | 92.1% (inactive) | 8.39% (inactive) | 83.7% | 92.1% | -8.08% (inactive) | 0.16% (inactive)
Cn1c(-c2ccccc2)cnc1SCc1nc2ccccc2c(=O)[nH]1 | 107% (inactive) | 105% (inactive) | 101% (inactive) | 18.1% (inactive) | 82.5% | 101% | -2.53% (inactive) | 4.18% (inactive)
CCOC(=O)c1c(-c2ccc(C)o2)csc1NC(=O)CN1CCN(CC)CC1 | 87% (inactive) | 88.6% (inactive) | 80.2% (inactive) | -6.44% (inactive) | 86.7% | 80.2% | -7.53% (inactive) | 4.18% (inactive)
CCOC(=O)C1=C(C)Nc2nc(SCC(=O)OC)nn2C1c1cc(F)cc(F)c1 (stereo not drawn) | 91.5% (inactive) | 75.4% (inactive) | 92.9% (inactive) | 7.16% (inactive) | 85.7% | 92.9% | -8.24% (inactive) | 2.06% (inactive)
Cc1[nH]nc(-c2ccc(O)c(C)c2O)c1-c1cnn(-c2ccccc2)c1 | 93% (inactive) | 85.4% (inactive) | 94.2% (inactive) | 12% (inactive) | 82.1% | 94.2% | -4.52% (inactive) | -3.27% (inactive)
